# Results filed as inconclusive are left out. Where a call stands in place of a potency, no number is given. Values without a mark were called inactive. Activity calls are given as the source filed them. Calls come from the whole dose curve.
# Test: p53 small molecule agonists, cell-based qHTS assay with rat liver microsomes (AID 1963578)
# Settings: HCT-116 p53RE-bla, beta-lactamase ratio, 16 h; series mostly up to 66 µM
# Summary of the method: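 Compound in DMSO added to p53RE-bla cells 5 h post-plating; rat microsomes/NADPH 0.5 mg/mL final; 16 h, 37 C; LiveBLAzer 2 h RT.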
SMILES,activation,Potency
C=CC(=C)CC/C=C(\C)CCC=C(C)C,0.56% [at 13.6 µM],
C[C@H](CCC(=O)O)[C@H]1CC[C@H]2[C@@H]3[C@H](O)C[C@@H]4C[C@H](O)CC[C@]4(C)[C@H]3C[C@H](O)[C@]12C,,inactive
CC(C)C[P+](C)(CC(C)C)CC(C)C,,inactive
CCCCCCCCCCCCCCCCCCN(C)C,,inactive
CCOC(=O)O[C@H](C)OC(=O)c1ccc2c(c1)cc(C(=O)NC1CCN(C(C)C)CC1)n2Cc1cc(-c2ccc(Cl)s2)on1,,inactive
CC(=O)Nc1cccc(C)c1,,inactive
O=C(NCCN1CCOCC1)c1ccc(Cl)cc1,,inactive
CCCCCCCCCCCCCOP(=O)(O)O,,inactive
CCCC(C)C,,inactive
Cc1[nH]c(=O)c(C#N)cc1-c1ccc2nccn2c1,,inactive
CCO,,inactive
CC(=O)Nc1ccc(OCC(O)CNC(C)C)cc1 (stereo not given),,inactive
O=C(NS(=O)(=O)/C=C/c1ccccc1)c1ccc(F)cc1Cl,,inactive
CCOC(=O)CCCCCCCCC(=O)OCC,,inactive
CC(C)OC(=O)C(C(=O)OC(C)C)=C1SC=CS1,,inactive
O=C(CN1CCN(Cc2ccc3c(c2)OCO3)CC1)N1c2ccccc2Sc2ccccc21,,inactive
CC(=O)Oc1ccc(C(C)=O)cc1,,inactive
Cc1ccc(C(=O)Oc2ccc(C(O)CNC(C)(C)C)cc2OC(=O)c2ccc(C)cc2)cc1 (stereo not given),,inactive
Oc1ccc(Cl)c2cccnc12,,inactive
CCCCCCCC/C=C\CCCCCCCCOCCO,,inactive

SMILES,activation,Potency
CC(=O)OC(C)c1ccccc1 (stereo not given),,inactive
O=S(=O)(Cl)c1c(Cl)cccc1Cl,,inactive
CCOC(=O)CC1(C)OCC(C)O1 (stereo not given),,inactive
C1CC(COCC2CO2)CCC1COCC1CO1 (stereo not given),,inactive
CCCCCCCCCCC(=O)O,,inactive
O=C1OCc2ccccc21,,inactive
CC1(C)C(=O)N(CO)C(=O)N1CO,,inactive
CCCC(c1cc(C(C)(C)C)c(O)cc1C)c1cc(C(C)(C)C)c(O)cc1C,,inactive
O=C(O)CNCC(=O)O,0.304% [at 5.99 µM],
CCCS(=O)c1ccc2nc(NC(=O)OC)[nH]c2c1 (stereo not given),,inactive
O=C(OCc1ccccc1)C(=O)OCc1ccccc1,,inactive
C/C=C(\C)C#N,,inactive
Cl[Si](Cl)(c1ccccc1)c1ccccc1,,inactive
N=C(N)c1ccc(OCCCOc2ccc(C(=N)N)cc2)cc1,,inactive
COC(=O)C(C)O (stereo not given),,inactive
CCc1nccnc1CC,1.15% [at 13.6 µM],
C=CC(=O)OCCCCCCCCCC,,inactive
CO[Si](CCCNc1ccccc1)(OC)OC,,inactive
CCCCCCCCCCCCCCCCOS(=O)(=O)O,,inactive
CC(C)(c1ccc(Oc2ccc3c(c2)C(=O)OC3=O)cc1)c1ccc(Oc2ccc3c(c2)C(=O)OC3=O)cc1,,inactive

# From PubChem BioAssay (Tox21)
